KKLEB tox: cytotoxicity in KKLEB CF airway cells, primary screen, cytotoxicity control for CF NF-kB inhibitor project, cell-based, uHTS, fluorescence assay plates | KKLEB CF airway cells viability, ATPlite luminescence, overnight; hits give low values; cells stimulated with P. aeruginosa culture filtrate | activity change (cytotoxicity), % at 5 µM | hit rate 0.36% among 360,000 | AID 602141, 2011;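 active = corrected activity change at or below -50% at 5 µM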
LGR2 antag: inhibitors of bursicon-induced LGR2 CRE-luciferase signal, primary screen, cell-based, HEK293, CRE-luciferase reporter, bursicon stimulation. hit rate 0.35% among 380,000. bursicon-stimulated, 4 h. AID 720647, 2013. inhibition, % at 9.99 µM;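 active = drop in luminescence signal, shown as inhibition above about 50% in the replicate tests, limit read from the data, passing the limit was not always enough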;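 also: agonist challenge used bursicon conditioned medium at about half maximal strength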
Peg3 promoter: Peg3 promoter-driven luciferase inhibitors, primary screen, cell-based, HeLa, luciferase luminescence. HeLa PEG-Prom luciferase reporter, overnight. inhibition, % at 20 µM. hit rate 1.7% among 360,000. AID 588405, 2011;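 active = inhibition of at least 50% at 20 µM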
HSP90 refold inh: HSP90 inhibitors, primary screen, cell lysate, luminescence. hit rate 0.91% among 290,000. Rabbit reticulocyte lysate, luciferase refolding luminescence, 3 h. Heat shock protein HSP 90 (rabbit reticulocyte lysate; luciferase refolding). AID 1789, 2009. inhibition, % at 5.6 µM;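 active = inhibition above the screen-wide mean plus 3 SD, computed separately per campaign, cut at about 16% in these data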;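 also: inhibitors lower the luminescence because luciferase stays unfolded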
Mdm2-MdmX inh: inhibitors of human Mdm2-MdmX association, primary screen, cell-based, luminescence, split luciferase, SaOS-2, uHTS. Protein Mdm4 (Homo sapiens) + E3 ubiquitin-protein ligase Mdm2 (Homo sapiens), …. SaOS-2 split-luciferase Mdm2/MdmX complementation. inhibition, % at 8 µM. hit rate 3% among 330,000;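 active = inhibition of at least 50% at 8 µM in the primary screen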
Target sequence (O15151 whole entry, looked up): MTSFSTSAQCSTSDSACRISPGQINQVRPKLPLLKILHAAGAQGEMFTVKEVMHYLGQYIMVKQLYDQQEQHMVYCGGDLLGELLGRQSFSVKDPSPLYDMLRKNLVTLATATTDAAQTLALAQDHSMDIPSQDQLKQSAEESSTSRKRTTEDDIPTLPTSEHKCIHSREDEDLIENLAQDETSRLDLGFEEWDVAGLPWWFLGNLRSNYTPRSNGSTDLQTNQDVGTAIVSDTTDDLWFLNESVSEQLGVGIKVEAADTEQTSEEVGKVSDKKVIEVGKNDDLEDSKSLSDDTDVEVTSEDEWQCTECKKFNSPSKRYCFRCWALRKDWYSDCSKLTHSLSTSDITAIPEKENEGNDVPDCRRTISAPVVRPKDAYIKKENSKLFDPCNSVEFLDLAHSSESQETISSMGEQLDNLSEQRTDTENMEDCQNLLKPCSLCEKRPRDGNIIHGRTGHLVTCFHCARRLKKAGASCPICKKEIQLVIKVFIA
Target sequence (Q00987 whole entry, looked up): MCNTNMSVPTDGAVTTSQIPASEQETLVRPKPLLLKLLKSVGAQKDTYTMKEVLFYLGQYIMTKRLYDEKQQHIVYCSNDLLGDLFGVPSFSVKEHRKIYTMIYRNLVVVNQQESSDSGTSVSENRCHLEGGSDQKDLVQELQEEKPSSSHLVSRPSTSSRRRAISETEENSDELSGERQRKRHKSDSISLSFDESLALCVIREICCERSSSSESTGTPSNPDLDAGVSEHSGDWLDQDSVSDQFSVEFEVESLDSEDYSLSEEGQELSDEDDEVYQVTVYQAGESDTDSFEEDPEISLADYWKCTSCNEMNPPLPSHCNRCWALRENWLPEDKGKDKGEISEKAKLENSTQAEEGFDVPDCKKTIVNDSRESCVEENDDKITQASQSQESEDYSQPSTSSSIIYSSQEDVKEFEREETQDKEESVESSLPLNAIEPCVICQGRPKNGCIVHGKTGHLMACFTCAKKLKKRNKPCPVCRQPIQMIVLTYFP
CF NFkB block: inhibitors of PAF-induced NF-kB signaling, primary screen, cell-based, GFP fluorescence, uHTS. inhibition, % at 5 µM. hit rate 0.86% among 360,000. KKLEB NF-kB-GFP reporter, GFP fluorescence overnight;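 active = at least 50% inhibition at 5 µM, scaled per plate between neutral and stimulator controls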;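 also: PAF is a Pseudomonas aeruginosa culture filtrate used as stimulus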
Mdm2 MdmX conf: Mdm2-MdmX complex disruptors, retested hits, confirmation, luminescence, single concentration; shares compounds with Mdm2-MdmX inh; inhibition, % at 8 µM; Mdm2-MdmX binding, luminescent assay; hit rate 55% among 10,000; in the data active = inhibition above about 40%
Full FLuc ctr: full-length luciferase signal inhibition, confirmation, counter-screen for Mdm2/MdmX interaction inhibitor project, cell-based, single concentration, SaOS-2; shares compounds with Mdm2-MdmX inh; SaOS-2 full-length luciferase counterscreen, luminescence; inhibition, % at 8 µM; hit rate 77% among 6,200; AID 504607, 2011;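 active = mean inhibition at 8 µM reaching about 37%, which flags the compound as non-specific, limit read from the data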;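 also: p53-null SaOS-2 cells with luciferase driven by a doxycycline-inducible promoter; compound on cells about two nights before reading with doxycycline added after day one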
Large screens that a line does not name were inactive (follow-up assays come after a bar, where shown). Only some compounds are listed: those with a hit (about 3.6% of all), similar ones and a draw of the others.

COc1cc(CNC(C)c2ccccc2)cc(Br)c1OCc1ccc(F)cc1 (stereo unspecified)	Peg3 promoter 58.8, Mdm2-MdmX inh 59.7 | Mdm2 MdmX conf 62.7 | Full FLuc ctr 75.0
COc1ccc(C(=O)c2cc([N+](=O)[O-])ccc2N2CCCC2)cc1	Mdm2-MdmX inh 50.0 | Mdm2 MdmX conf 63.5 | Full FLuc ctr 52.9
COc1cccc(/C=C2\SC(=S)N(CCCC(=O)N(CCO)c3ccccc3)C2=O)c1	Peg3 promoter 79, Mdm2-MdmX inh 99 | Mdm2 MdmX conf 60 | Full FLuc ctr inactive
CCCNC(=O)C[C@@H]1CC[C@@H]2[C@@H](COc3ccc(NC(=O)NCCC)cc3C(=O)N2C)O1	none (no result: KKLEB tox, Peg3 promoter, HSP90 refold inh, Mdm2-MdmX inh, CF NFkB block)
COC(=O)C1=C(C)N(Cc2ccccc2)C(=NCc2ccccc2)N[C@H]1c1cccc(F)c1	Peg3 promoter 101.0, Mdm2-MdmX inh 74.2 (no result: LGR2 antag) | Mdm2 MdmX conf inactive | Full FLuc ctr 47.0
CN(C)C(=O)C[C@@H]1CC[C@@H]2[C@H](COC[C@H](O)CN2CC2CCOCC2)O1	none (no result: KKLEB tox, Peg3 promoter, HSP90 refold inh, Mdm2-MdmX inh, CF NFkB block)
Oc1nc(Nc2cccc(Cl)c2)sc1/C=C1\C=Nc2ccccc21	none
CSc1nnc(-c2sc3cc(C(F)(F)F)cnc3c2-c2ccccc2)n1C	Mdm2-MdmX inh 67 | Mdm2 MdmX conf 48 | Full FLuc ctr 50
O=C(CSc1ccccc1)Nc1ccc(-c2nc3ccccc3[nH]2)cc1	none
Clc1ccc(Cn2cc(/C=N/n3cnnc3)c3ccccc32)c(Cl)c1	Mdm2-MdmX inh 56.5 (no result: LGR2 antag) | Mdm2 MdmX conf inactive
Nc1nnnn1/N=C/C=C/c1ccccc1	none
O=C(CSc1nnc(-c2cccnc2)n1-c1ccccc1)Nc1ccccc1	Mdm2-MdmX inh 50 | Mdm2 MdmX conf inactive
CN(C)C(=O)[C@H]1[C@H](CO)[C@H]2Cn3c(ccc(-c4cccc(F)c4)c3=O)[C@H]2N1C(=O)c1cnccn1	none (no result: KKLEB tox, Peg3 promoter, HSP90 refold inh, Mdm2-MdmX inh, CF NFkB block)
COc1ccc(-c2sc3cc(OC)ccc3c2-c2ccc(OCCN3CCCCC3)cc2)cc1	none (no result: KKLEB tox, Peg3 promoter, HSP90 refold inh, Mdm2-MdmX inh, CF NFkB block)
COc1ccc(-c2cc(=O)oc3c(C)c(OCC(=O)Nc4cccnc4)ccc23)cc1	Mdm2-MdmX inh 51.4 | Mdm2 MdmX conf inactive
C=CS(=O)(=O)c1ccc(Oc2ccc(S(=O)(=O)C=C)cc2)cc1	KKLEB tox -56, LGR2 antag 102, Peg3 promoter 107, Mdm2-MdmX inh 100, CF NFkB block 99 | Mdm2 MdmX conf 100 | Full FLuc ctr inactive
COc1ccccc1C(=O)NNC(=O)c1ccc(O)cc1	none (no result: HSP90 refold inh, Mdm2-MdmX inh)
COc1cc(CNCCO)cc(Cl)c1OCc1ccc(Cl)cc1Cl	LGR2 antag inconclusive, Peg3 promoter 105, Mdm2-MdmX inh 51 | Mdm2 MdmX conf 49 | Full FLuc ctr 85
OC(CNCCC(c1ccccc1)c1ccccc1)COc1ccccc1 (stereo unspecified)	Peg3 promoter 60, Mdm2-MdmX inh 70 | Mdm2 MdmX conf inactive
Cc1cc(C(=O)N/N=C/c2cc(Br)ccc2OC(=O)c2ccccc2Cl)n[nH]1	Mdm2-MdmX inh 57 | Mdm2 MdmX conf 46 | Full FLuc ctr 53
Cc1cc(C(=O)N/N=C/c2cc(Br)ccc2OC(=O)c2ccccc2)n[nH]1	Mdm2-MdmX inh 51 (no result: LGR2 antag) | Mdm2 MdmX conf inactive | Full FLuc ctr inactive
Fc1ccccc1N1CCN(c2ncnc3[nH]ncc23)CC1	Mdm2-MdmX inh 63 | Mdm2 MdmX conf inactive
C[C@@H]1CN([C@H](C)CO)C(=O)c2cccc(NS(=O)(=O)c3ccc(F)cc3)c2O[C@H]1CN(C)C(=O)Nc1ccc2c(c1)OCO2	none (no result: KKLEB tox, Peg3 promoter, HSP90 refold inh, Mdm2-MdmX inh, CF NFkB block)
O=C(CN1C(=O)/C(=C\c2cccc(F)c2)Oc2ccccc21)N1CCN(c2ccccn2)CC1	none
Cn1c(C(=O)NCCCN2CCN(c3ccccc3F)CC2)cc2c(=O)[nH]c3ccccc3c21	none (no result: LGR2 antag)
CCC(=O)NC(c1ccc(Cl)cc1Cl)c1ccc2cccnc2c1O (stereo unspecified)	Mdm2-MdmX inh 78 | Mdm2 MdmX conf 87 | Full FLuc ctr inactive
COC1OC2COC(c3ccccc3)OC2C(O)C1N (stereo unspecified)	none (no result: HSP90 refold inh, Mdm2-MdmX inh)
CC(C)N(C(=O)[C@H]1C[C@H](CC(=O)NCc2ccco2)C(=O)N2CCc3c([nH]c4ccc(Cl)cc34)[C@]12C)C(C)C	Mdm2-MdmX inh 52 (no result: HSP90 refold inh) | Mdm2 MdmX conf inactive
COc1ccc(Cl)cc1NC(=O)c1nnn(CC(=O)Nc2ccc(C)c(C)c2)c1N	Mdm2-MdmX inh 52.6 | Mdm2 MdmX conf inactive
COc1cc(-c2cc(NC=O)c3ncc(-c4ccc(F)cc4)n3c2)cc(OC)c1OC	none (no result: HSP90 refold inh, Mdm2-MdmX inh)
COc1ccc(NC(=O)Cn2nnc(C(=O)Nc3ccc(F)c(Cl)c3)c2N)cc1OC	Mdm2-MdmX inh 66.0 | Mdm2 MdmX conf inactive
C[C@H](CO)N1C[C@H](C)[C@@H](CN(C)Cc2ccc(Oc3ccccc3)cc2)Oc2ccc(NC(=O)C3CC3)cc2CC1=O	none (no result: KKLEB tox, Peg3 promoter, HSP90 refold inh, Mdm2-MdmX inh, CF NFkB block)
Cc1ccc(S(=O)(=O)N2C[C@@H]3[C@H]4CC[C@H](C4)[C@@H]3[C@@H](C)[C@@H]2c2ccn(Cc3ccccc3)c2)cc1	Mdm2-MdmX inh 50 (no result: HSP90 refold inh) | Mdm2 MdmX conf inactive
CC(C)c1ccc(/C=C2\SC(=S)N(CCC(=O)N3CCCCC3CCO)C2=O)cc1 (stereo unspecified)	Mdm2-MdmX inh 61.7 | Mdm2 MdmX conf 50.3 | Full FLuc ctr inactive
CCCCN(C)CCNC(=S)Nc1ccc2nc(N3CCN(CC)CC3)cc(C)c2c1	Peg3 promoter 63, Mdm2-MdmX inh 74 | Mdm2 MdmX conf inactive | Full FLuc ctr 51
CCN(CC)CCOC(=O)c1ccc(NC(=O)c2cn(-c3ccccc3)nc2-c2cccs2)cc1	Mdm2-MdmX inh 50.4 | Mdm2 MdmX conf inactive | Full FLuc ctr 101.0
COCCNCC(O)CON=C1c2ccccc2-c2ccccc21 (stereo unspecified)	none
Cc1ccc(CNC(=O)c2cc3c(=O)n4ccccc4nc3n(Cc3ccco3)c2=N)cc1	none (no result: HSP90 refold inh)
Cc1ncc(CO)c(/C=N/NC(=S)Nc2ccc(F)cc2)c1O	none

From PubChem BioAssay
